Tests used:
Format in all cases: functional
Plasmodium falciparum [1] = experiment: GSK_TCMDC: Inhibition of Plasmodium falciparum 3D7 in whole red blood cells, using parasite LDH activity as an index of growth. Test compounds present at 2uM
Plasmodium falciparum [2] = experiment: GSK_TCMDC: Inhibition of Plasmodium falciparum Dd2 in whole red blood cells, using parasite LDH activity as an index of growth. Test compounds present at 2uM
HepG2 = experiment: GSK_TCMDC: Percent inhibition of human HepG2 cell line. Test compounds present at 10uM.

SMILES | Inhibition (Plasmodium falciparum [1]) [%] | Inhibition (Plasmodium falciparum [2]) [%] | Inhibition (HepG2) [%]
Cc1nn(C2CCS(=O)(=O)C2)c(C)c1C1Nc2ccccc2C(=O)N1Cc1ccc2c(c1)OCO2 (stereo not drawn) | 98 | 93 | 7
S=c1nc(-c2ccccc2)n2ccsc2n1 | 95 | 0 | 3
CCC(C)c1ccc(NC(=O)C(C)c2ccc([N+](=O)[O-])cc2)cc1 (stereo not drawn) | 100 | 100 | 14
CCC(CC)OC(=O)C(C)c1cccc(C(=O)c2ccccc2)c1 (stereo not drawn) | 93 | 0 | 0
COc1ccc(-c2cnc3[nH]cc(-c4ccncc4)c3c2)cc1OC | 98 | 97 | 52
CN(C)CCCN1C(=O)c2[nH]nc(-c3ccc(Cl)cc3O)c2C1c1ccc(Cl)cc1 (stereo not drawn) | 99 | 15 | 57
CC(C)C[C@H](Nc1ccnc(NCC2CCCCC2)n1)C(=O)NCCOc1ccccc1.O=C(O)C(F)(F)F | 89 | 73 | 37
O=C(/C=C/c1ccc(Cl)c(Cl)c1)NCCCCCN1CCC(c2c[nH]c3ccccc23)CC1 | 99 | 7 | 33
CC(C)C(C(=O)n1cc2c(ccc3nc(N)nc(N)c32)n1)C(C)C | 98 | 49 | 58
O=C(Nc1cccc(CN2CCN(C(=O)c3ccccc3)CC2)c1)c1cccs1.O=C(O)C(F)(F)F | 95 | 97 | 15
COc1ccc(N2CCN(CCCN3CCN(C(=O)c4ccc(/C=C/c5ccc(Cl)c(Cl)c5)cc4)CC3)CC2)c(OC)c1.O=C(O)/C=C/C(=O)O | 93 | 52 | 47
CCC(C)(CC)C(=O)n1ncc2c3c(N)nc(N)nc3ccc21 | 94 | 6 | 73
Br.N=c1sc2ccccc2n1CC(O)c1ccc(Cl)c(Cl)c1 (stereo not drawn) | 99 | 74 | 4
O=C(/C=C/c1ccc(Cl)c(Cl)c1)N1CCC(CN2CCC(Cc3nc4ccccc4[nH]3)CC2)CC1 | 100 | 95 | 34
O=C(CNCC1CCCCC1)Nc1cc(C(F)(F)F)ccc1Cl | 86 | 67 | 1
CCC(C)NC(=O)Cn1c2ncccc2c(=O)n1-c1ccc(C)cc1 (stereo not drawn) | 95 | 63 | 4
O=C(Nc1cccc(-c2csc(-c3ccccc3)n2)c1)c1cccs1 | 89 | 71 | 0
Cn1cnc(CCNC(=O)c2cccc(-c3cccc(-c4nc5cc(C(F)(F)F)ccc5[nH]4)c3)c2)c1 | 100 | 45 | 37

SMILES | Inhibition (Plasmodium falciparum [1]) [%] | Inhibition (Plasmodium falciparum [2]) [%] | Inhibition (HepG2) [%]
CCCCN(C)CC#Cc1ccc2[nH]c(C)c(Cl)c(=O)c2c1 | 98 | 97 | 0
Cc1ccc(NC(=O)c2ccc3ncccc3c2)cc1OC1CCN(C(C)C)C1.O=C(O)C(F)(F)F (stereo not drawn) | 95 | 37 | 12
CC(=O)N1N=C(c2ccc(F)cc2)Sc2c1nc(C1CCCCC1)n2C(C)=O | 92 | 9 | 4
O=C(/C=C/c1ccc(Cl)cc1)NCCCCCN1CCCC(C(=O)Nc2ccc(Cl)cc2)C1 (stereo not drawn) | 94 | 6 | 24
CC(C)c1ccc(NC(=O)c2ccc(C(=O)NC3CCN(Cc4ccsc4)C3)cc2)cc1.O=C(O)C(F)(F)F (stereo not drawn) | 82 | 28 | 17
COc1cc2nc(Nc3ccc(Oc4ccccc4)cc3)nc(Nc3ccc(Oc4ccccc4)cc3)c2cc1OC | 95 | 45 | 5
O=C(NCCCNc1ccnc2cc(Cl)ccc12)c1ccccc1F | 100 | 97 | 18
CCc1cc2c(Sc3nnc(N)s3)ncnc2s1 | 99 | 65 | 0
COc1cc2nccc(Nc3ccc4c(cnn4Cc4ccccc4F)c3)c2cc1OC.Cl | 100 | 91 | 55
COc1ccc(-c2cccc(NC(=O)c3cccc(Cl)c3)c2)cc1CN1CCC(O)CC1.O=C(O)C(F)(F)F | 98 | 16 | 38
O=C(NC(=S)NCc1ccncc1)c1ccccc1 | 94 | 0 | 0
Nc1nccc2ccc(-c3cccc(O)c3)cc12 | 95 | 71 | 43
CC(C)(C)C1CCc2nc(N)nc(N)c2C1.Cl (stereo not drawn) | 94 | 38 | 69
CCOc1ccc(Br)cc1/C=C/C(=O)Nc1ccc2c(c1)CCCN(C)C2.O=C(O)C(F)(F)F | 90 | 17 | 40
Cc1nc2ccc([N+](=O)[O-])cc2c(=O)n1OCc1ccccc1 | 98 | 0 | 2
CNC(=O)c1nc(-c2ccccc2)[nH]c1NC(C)=O | 100 | 0 | 0
COc1cc(CNCCCNc2nc3ncccc3[nH]2)c2[nH]cc(Br)c2c1 | 92 | 3 | 12
CN(C)C(=O)CC(=O)NCc1c(Cl)cccc1Cl | 95 | 2 | 2

Reference: ChEMBL document CHEMBL1157539, “Thousands of chemical starting points for antimalarial lead identification” (Nature, 2010)
